{"source": "PubChem BioAssay AID853", "about": "(Columbia University Molecular Screening Center, 2007)", "note": "The whole screen tested about 47,000 compounds, of which about 200 (0.43%) were called active. Another 1% or so got no clear call; they are omitted.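 Rule for the calls: active = inhibition of aggregate fluorescence above about 70%, also judged a hit by eye on the cell image (limit read from the data, passing the limit was not always enough); inconclusive = no rule stated for this call; inactive = not judged a hit on image review.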 Shown is part of a subset that was picked to be rich in actives."}
{"experiment": "removal of polyQ htt aggregates in HeLa – imaging, HeLa Exon1htt(103Q)mCFP, confocal imaging, primary screen (AID 853);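 note: cells exposed to compound for three days before fixation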", "conditions": "aggregate imaging, at 1.5 µM; fraction fluorescence in grains: measured here: aggregate grain fluorescence fraction, stronger effect = lower value; inhibition: stronger effect = higher value"}
{"compound": "N#Cc1ccc(Cn2cc(C(=O)c3ccco3)c3ccccc32)cc1", "fraction fluorescence in grains": 6.7, "inhibition": "83.1% (active)"}
{"compound": "CCN1CCN(C(=O)Cc2coc3cc(C)cc(C)c23)CC1", "fraction fluorescence in grains": 24, "inhibition": "-20.7% (inactive)"}
{"compound": "c1cc2c(cc1CCNC1CCCCCC1)OCO2", "fraction fluorescence in grains": 16.3, "inhibition": "11.1% (inactive)"}
{"compound": "COc1ccc(CCn2c(O)c(C=NC3CC3)c(=O)[nH]c2=O)cc1OC", "fraction fluorescence in grains": 56, "inhibition": "-52.1% (inactive)"}
{"compound": "CC(C)c1ccc(OCC(=O)N2CCN(C)CC2)c(Br)c1", "fraction fluorescence in grains": 48.9, "inhibition": "-31% (inactive)"}
